PubChem BioAssay AID1159580 (chemical genetic matrix, 2015)
Several values for one entry are separate records, joined by “and”; a condition that tells them apart may be missing. Equal values may be shown once. About 2,000 (36%) of roughly 5,500 compounds were called active. Not shown: some 18% with an inconclusive outcome. No stated cut-off is given here; in the data, active means normalized growth mostly below about 0.91 (no sharp cut-off); inconclusive means no clear call, values can overlap the other calls; inactive means mostly above about 0.92. This is one part of the list. Where a SMILES comes first, the peptide text is derived from it.

Test: chemical genetic growth profiling, strain panel (AID 1159580);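 further: tested at 20 µM; growth read once vehicle control cultures reached saturation at 30 °C; 1 = growth at the plate median or of vehicle wells; lower values mean less growth of the strain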
Conditions: S. cerevisiae deletion strains, growth OD

Measured: normalized growth

CC(=O)N[C@@H](CC(=O)O)C(=O)N[C@@H](CCC(=O)O)C(=O)O (Ac-Asp-Glu-OH)
inactive: locus YAL013W, strain DEP1, active compounds read low 0.996 | locus YAL021C, strain ccr4, active compounds read low 1 | locus YAL026C, strain drs2, active compounds read low 1.01 | locus YAL030W, strain snc1, active compounds read low 1.01 | locus YBL061C, strain skt5, active compounds read low 1 | locus YBR009C, strain hhf1, active compounds read low 0.969 | locus YBR021W, strain FUR4, active compounds read low 1.02 | locus YBR023C, strain chs3, active compounds read low 1.01 | locus YBR171W, strain sec66, active compounds read low 1 | locus YBR229C, strain ROT2, active compounds read low 1.01 | locus YBR231C, strain swc5, active compounds read low 0.997 | locus YBR279W, strain paf1, active compounds read low 1 | locus YCL011C, strain gbp2, active compounds read low 1 | locus YCL016C, strain dcc1, active compounds read low 0.998 | locus YCL029C, strain bik1, active compounds read low 0.989 | locus YCL061C, strain MRC1, active compounds read low 1 | locus YCL069W, strain vba3, active compounds read low 1 | locus YCR088W, strain abp1, active compounds read low 1 | locus YDL005C, strain med2, active compounds read low 1 | locus YDL035C, strain GPR1, active compounds read low 1.01 | locus YDL040C, strain nat1, active compounds read low 0.998 | locus YDL074C, strain BRE1, active compounds read low 1.03 | locus YDL101C, strain DUN1, active compounds read low 1.03 | locus YDL134C, strain PPH21, active compounds read low 1.02 | locus YDL185W, strain tfp1, active compounds read low 1 | locus YDL192W, strain arf1, active compounds read low 0.996 | locus YDR001C, strain nth1, active compounds read low 1 | locus YDR069C, strain doa4, active compounds read low 1 | locus YDR101C, strain arx1, active compounds read low 0.98 | locus YDR137W, strain rgp1, active compounds read low 1.03 | locus YDR150W, strain NUM1, active compounds read low 1.02 | locus YDR159W, strain sac3, active compounds read low 0.983 | locus YDR162C, strain NBP2, active compounds read low 1.02 | locus YDR195W, strain ref2 0.985 | locus YDR297W, strain sur2, active compounds read low 0.996 | locus YDR318W, strain mcm21, active compounds read low 0.981 | locus YDR334W, strain swr1, active compounds read low 1.01 | locus YDR335W, strain msn5, active compounds read low 1 | locus YDR388W, active compounds read low 0.989 | locus YDR392W, strain spt3, active compounds read low 0.898 | locus YDR502C, strain sam2, active compounds read low 0.989 | locus YEL003W, strain gim4, active compounds read low 1 | locus YEL037C, strain rad23, active compounds read low 1.01 | locus YEL061C, strain CIN8 (second series), active compounds read low 1 | locus YEL061C, strain CIN8, active compounds read low 1.01 | locus YER015W, strain faa2, active compounds read low 1 | locus YER016W, strain bim1, active compounds read low 1 | locus YER110C, active compounds read low 0.987 | locus YER111C, strain swi4, active compounds read low 0.993 | locus YER155C, strain BEM2 (second series), active compounds read low 1.01 | locus YER155C, strain BEM2, active compounds read low 1.01 | locus YER167W, strain BCK2, active compounds read low 1 | locus YFR010W, strain ubp6, active compounds read low 1.01 | locus YGL078C, strain dbp3, active compounds read low 0.993 | locus YGL086W, strain mad1, active compounds read low 0.994 | locus YGL167C, strain pmr1, active compounds read low 0.995 | locus YGL173C, strain kem1, active compounds read low 1.01 | locus YGL227W, strain vid30, active compounds read low 1 | locus YGL240W, strain doc1, active compounds read low 0.987 | locus YGL248W, strain PDE1, active compounds read low 1.02 | locus YGL253W, strain hxk2, active compounds read low 1.02 | locus YGR078C, strain PAC10, active compounds read low 1.01 | locus YGR135W, strain pre9, active compounds read low 0.995 | locus YGR229C, strain SMI1, active compounds read low 1.01 | locus YGR252W, strain gcn5, active compounds read low 0.97 | locus YHR013C, strain ard1, active compounds read low 0.977 | locus YHR027C, strain rpn1, active compounds read low 1.01 | locus YHR030C, strain SLT2, active compounds read low 1.01 and 0.999 | locus YHR079C, strain IRE1 (second series), active compounds read low 0.992 | locus YHR079C, strain IRE1, active compounds read low 0.99 | locus YHR094C, strain hxt1, active compounds read low 0.985 | locus YHR129C, strain ARP1, active compounds read low 1.01 | locus YHR142W, strain chs7, active compounds read low 1.04 | locus YHR200W, strain rpn10, active compounds read low 0.998 | locus YIL066C, strain RNR3, active compounds read low 1.01 | locus YIL073C, strain SPO22, active compounds read low 1 | locus YIL125W, strain kgd1, active compounds read low 0.982 | locus YIR030C, strain dcg1, active compounds read low 0.992 | locus YJL092W, strain hpr5, active compounds read low 1.01 | locus YJL095W, strain BCK1 (second series), active compounds read low 1 | locus YJL095W, strain BCK1, active compounds read low 1.02 and 0.976 | locus YJL115W, strain asf1, active compounds read low 0.999 | locus YJL129C, strain trk1, active compounds read low 1.01 | locus YJL134W, strain LCB3, active compounds read low 1.01 | locus YJL154C, strain vps35, active compounds read low 1 | locus YJL164C, strain tpk1, active compounds read low 1 | locus YJL166W, strain qcr8, active compounds read low 1.01 | locus YJL168C, strain set2, active compounds read low 0.99 | locus YJL187C, strain SWE1 (second series), active compounds read low 1.01 | locus YJL187C, strain SWE1, active compounds read low 1 | locus YJR043C, strain POL32, active compounds read low 1.01 | locus YJR066W, strain TOR1, active compounds read low 0.904
